High-throughput results from PubChem.
Rows were chosen to be rich in hits. Some 3.2% of all compounds tested hit in one or more screens of this group.
Tau FP inhib = qHTS for Inhibitors of Tau Fibril Formation, Fluorescence Polarization; Potency, µM (series often up to 57.7 µM), hits mostly inhibitors; actives 0.39% (n = 280,000); AID 1468, 2008; K18 P301L tau heparin fibrillization, Alexa594 FP, 6 h; further: nearly all actives have a fitted effect of over 55% in size
Target sequence (P10636 561-689 P618L limits assumed): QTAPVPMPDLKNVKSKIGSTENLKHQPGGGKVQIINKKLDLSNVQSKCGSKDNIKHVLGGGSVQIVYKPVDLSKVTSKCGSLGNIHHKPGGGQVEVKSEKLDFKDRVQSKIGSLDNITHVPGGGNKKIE
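K18 P301L tau (15 uM unlabeled/0.24 uM Alexa 594-labeled, final) + compound + heparin 20 uM final; 100 mM NaOAc pH 7; 6 hr 37 C; ThT 30 uM final added, 1 hr RT; FP ex 555/em 632 nm.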
TRb SRC2 PPI = qHTS for Inhibitors of the Interaction of Thyroid Hormone Receptor and Steroid Receptor Coregulator 2. Thyroid hormone receptor beta (Homo sapiens), P10828. TRbeta-SRC2 peptide binding, fluorescence polarization; receptor liganded with 1 µM T3. Potency, µM (series often up to 106 µM), most hits filed as inhibitors. actives 0.065% (n = 280,000); further: nearly all actives have a fitted effect of over 50% in size
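Quantitative HTS by FP: 0.6 uM TRb LBD, 20 nM labeled SRC2 20-mer, 1 uM T3, 5% DMSO; 5 hr ambient incubation; % activity per concentration and potencies from concentration series.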
Tau ThT inhib = qHTS for Inhibitors of Tau Fibril Formation, Thioflavin T Binding; Potency, µM (top dose mostly 57.4 µM), most hits filed as inhibitors; AID 1460, 2008; recombinant tau K18 P301L, heparin-induced fibrillization, ThT fluorescence; actives 2.1% (n = 270,000); Microtubule-associated protein tau (Homo sapiens), P10636; further: nearly all actives have a fitted effect of over 55% in size
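Heparin-induced (20 uM) aggregation of recombinant human K18 P301L tau, 15 uM unlabeled with 0.24 uM labeled, pH 7 acetate buffer, 6 hr at 37 C with compound. Fibrils quantified by 30 uM ThT fluorescence after 1 hr ambient incubation.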
TexasRed fluor = Total Fluorescence Counterscreen for Inhibitors of the Interaction of Thyroid Hormone Receptor and Steroid Receptor Coregulator 2 | TRb/SRC2 Texas Red total fluorescence interference | Potency, µM (series often up to 106 µM) | actives 0.29% (n = 280,000) | AID 1479, 2009; active means well fitted curve in either direction with a large enough effect; inconclusive means small, poorly fitted or top-dose-only effect
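Flags fluorescent or light-absorbing compounds by total fluorescence, S + 2P, at 555 nm excitation and 632 nm emission. Mixture: 20 nM Texas Red SRC2 peptide, 0.6 uM human TRb LBD, 1 uM T3, 5% DMSO; compound exposure 5 h at ambient temperature.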
Tau fluor counter = Counterscreen qHTS for Inhibitors of Tau Fibril Formation, Fluorescence Polarization; tau K18 P301L Alexa594 fluorescence, heparin fibrillization; Potency, µM (top dose mostly 57.7 µM); actives 0.93% (n = 280,000); AID 1463, 2008; further: nearly all actives have a fitted effect of over 55% in size
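Human tau K18 P301L (15 uM unlabeled, 0.24 uM Alexa 594-labeled) in 100 mM sodium acetate pH 7 with 20 uM heparin, 6 hr at 37 C. ThT 30 uM added, 1 hr ambient; Alexa 594 FP and total fluorescence read at 555/632 nm.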
RGS12 GoLoco inh = qHTS Assay for Inhibitors of RGS12 GoLoco Motif Activity (Red Fluorophore) | Gai1:RGS12 GoLoco peptide FP, rhodamine, 10 min | Potency, µM (top dose mostly 61.6 µM), hits mostly inhibitors | actives 0.44% (n = 230,000) | AID 880, 2007; active means well fitted inhibition curve with a large enough effect, not every such curve was filed as active; inactive means no such curve, though single readings can be large or run the other way; further: nearly all actives have a fitted effect of over 30% in size
Target sequence (P63096 whole entry, looked up): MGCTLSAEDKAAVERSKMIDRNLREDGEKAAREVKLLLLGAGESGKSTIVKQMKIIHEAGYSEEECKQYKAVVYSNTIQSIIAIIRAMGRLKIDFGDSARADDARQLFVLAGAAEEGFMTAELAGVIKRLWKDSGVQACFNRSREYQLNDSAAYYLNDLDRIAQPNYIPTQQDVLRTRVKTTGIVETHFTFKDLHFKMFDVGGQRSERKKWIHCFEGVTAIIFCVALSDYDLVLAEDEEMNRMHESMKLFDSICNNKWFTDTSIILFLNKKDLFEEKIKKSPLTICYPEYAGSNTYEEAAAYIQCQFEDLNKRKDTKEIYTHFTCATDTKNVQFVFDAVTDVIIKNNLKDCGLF
Each line names hits and unclear results; the compound was inactive in the other large screens; [ ] = remark or other dose. Unless noted, the call rests on the fitted dose curve; in most records, active means well fitted curve in the direction sought with a large enough effect; inconclusive means small, poorly fitted or top-dose-only effect, or another doubt; inactive means no such curve, though single readings can be large; an effect the other way counts as inactive or inconclusive.

CCN1CCN(Cc2ccc(NC(=O)c3cc(NC(=O)c4cc(-c5ccc(OC)cc5)n[nH]4)cc(OC)c3)cc2C(F)(F)F)CC1	Tau FP inhib 28µM, Tau ThT inhib inconclusive, Tau fluor counter inconclusive
Cc1ccc(Nc2ncnc3c2nc2n3CCCC2)c(Br)c1	TexasRed fluor 20µM[quencher] (no result: RGS12 GoLoco inh)
CCOc1ccccc1NC(=O)C1CCN(S(=O)(=O)c2ccc3[nH]c(=O)ccc3c2)CC1	Tau FP inhib inconclusive (no result: RGS12 GoLoco inh)
O=C(/C=C/c1cccc(F)c1)c1ccc(N2CCOCC2)cc1	Tau ThT inhib 12.6µM, Tau fluor counter inconclusive
CCOC(=O)/C(C#N)=C/C=C1\C=Cc2ccccc2N1CC	Tau ThT inhib 1.6µM
COc1ccc(-n2nc([N+](=O)[O-])c(=NCc3ccco3)n2O)cc1	Tau ThT inhib 10µM
COc1ccc(Oc2c(-c3ccc(O)cc3O)n[nH]c2C)cc1	Tau fluor counter inconclusive
Nc1ccc(N2CCCCC2)c2nonc12	Tau FP inhib inconclusive, TRb SRC2 PPI inconclusive, Tau ThT inhib 8.91µM, Tau fluor counter inconclusive
Cc1cc(N2CCN(C)CC2)nc2ccc(NC(=O)Nc3ccccc3Br)cc12	Tau FP inhib inconclusive, Tau ThT inhib 12.6µM, Tau fluor counter 12.6µM[quencher] (no result: RGS12 GoLoco inh)
CCOC(=O)CN1C(=O)S/C(=C/c2ccc(O)c([N+](=O)[O-])c2)C1=O	Tau FP inhib inconclusive, Tau ThT inhib inconclusive
O=C1COc2ccc(-c3cc(-c4ccc(Cl)cc4)c4c(n3)-c3ccccc3OC4)cc2N1	Tau FP inhib inconclusive, TexasRed fluor 10µM[quencher] (no result: RGS12 GoLoco inh)
COc1ccc(-n2nc([N+](=O)[O-])c(=NCCC3=CCCCC3)n2O)cc1	Tau ThT inhib 7.94µM, Tau fluor counter inconclusive
COc1ccc(-c2noc(CSc3nnc(Cc4ccccc4)n3-c3ccccc3)n2)cc1OC	Tau ThT inhib inconclusive, TexasRed fluor 0.282µM[quencher] (no result: RGS12 GoLoco inh)
O=C1C2Cc3c([nH]c4ccccc34)C(c3ccccc3)N2C(=O)C2Cc3c([nH]c4ccccc34)C(c3ccccc3)N12 (configuration not stated)	none (no result: RGS12 GoLoco inh)
Cc1ccccc1C(=O)Nc1ccc(OCc2cc(=O)n3ccccc3n2)cc1	none (no result: RGS12 GoLoco inh)
COC(=O)c1ccc(NC(=O)CC2C(=O)N(c3cccc(OC)c3)C(=O)N2C(C)C)cc1 (configuration not stated)	Tau ThT inhib inconclusive (no result: RGS12 GoLoco inh)
Cc1ccc(NC(=O)Nc2ccc3nc(N4CCN(C)CC4)cc(C)c3c2)cc1C	Tau ThT inhib 8.91µM, Tau fluor counter 4.47µM[quencher] (no result: RGS12 GoLoco inh)
Cc1nc2ccc(S(=O)(=O)N(C)CC(=O)Nc3cccc(C(F)(F)F)c3)cc2s1	Tau FP inhib inconclusive (no result: RGS12 GoLoco inh)
O=C(O)c1cccc(NC(=O)c2cccc(S(=O)(=O)Nc3cccc(C(=O)O)c3)c2)c1	none (no result: RGS12 GoLoco inh)
Cn1c(=NC(=O)c2ccc(S(=O)(=O)N3CCCC3)cc2)sc2cc(F)ccc21	none (no result: RGS12 GoLoco inh)
NS(=O)(=O)c1ccc(Nc2ccccc2)c([N+](=O)[O-])c1	Tau ThT inhib inconclusive
COc1ccc(NC(=O)c2c(-c3ccccc3)c(-c3ccccc3)nn(C)c2=O)c(OC)c1	none (no result: RGS12 GoLoco inh)
CCOc1cc(OCC)cc(C(=O)NC(=S)Nc2cccc(C(F)(F)F)c2)c1	none (no result: TRb SRC2 PPI, TexasRed fluor)
CCN=C1S/C(=C\c2cn(C(C)=O)nc2-c2ccccc2)C(=O)N1CC	none
O=c1c2nc(Br)n([C@@H]3O[C@@H]4CO[P@@](O)(=S)O[C@H]4[C@H]3O)c2nc2[nH]c(-c3ccccc3)cn12	none (no result: Tau FP inhib, Tau ThT inhib, Tau fluor counter, RGS12 GoLoco inh)
COCCCNC(=O)c1ccc2c3c(onc13)-c1ccccc1C2=O	Tau FP inhib inconclusive, Tau ThT inhib 6.3µM, Tau fluor counter 5.6µM[quencher], RGS12 GoLoco inh 20µM
NC(=S)N=Nc1c(O)[nH]c2ccccc12	Tau ThT inhib inconclusive
COc1ccc([C@H]2Oc3cc(O)cc(O)c3C(=O)C2[C@@H]2C(=O)c3c(O)cc(O)cc3O[C@@H]2c2ccc(OC)cc2)cc1 (some centres not stated)	Tau FP inhib 18µM, TRb SRC2 PPI inconclusive, Tau ThT inhib inconclusive
Cc1cccnc1NC(=S)NC(=O)/C=C/c1ccco1	Tau FP inhib inconclusive, Tau ThT inhib 28µM, TexasRed fluor inconclusive
COC(=O)/C=C/C(C)=C/C=C/C(C)=C/C=C/C=C(C)/C=C/C=C(C)/C=C/C(=O)O	Tau FP inhib inconclusive, Tau ThT inhib 13µM
